Results published in PubChem BioAssay AID1159580 (chemical genetic matrix, 2015).
About 2,000 (36%) of roughly 5,500 compounds were called active. Inconclusive results (about 18%) are left out. No stated cut-off is given here; in the data, active means normalized growth mostly below about 0.91 (no sharp cut-off); inconclusive means no clear call, values can overlap the other calls; inactive means mostly above about 0.92. Some of the results follow.

Assay: chemical genetic growth profiling, strain panel (AID 1159580);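 further: tested at 20 µM; growth read once vehicle control cultures reached saturation at 30 °C; 1 = growth at the plate median or of vehicle wells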
Conditions: growth OD
[1] = S. cerevisiae deletion strains, locus YAL013W, strain DEP1, stronger effect = lower value
[2] = S. cerevisiae deletion strains, locus YBR229C, strain ROT2, stronger effect = lower value
[3] = S. cerevisiae deletion strains, locus YCL061C, strain MRC1, stronger effect = lower value
[4] = S. cerevisiae deletion strains, locus YDL101C, strain DUN1, stronger effect = lower value
[5] = S. cerevisiae deletion strains, locus YDR150W, strain NUM1, stronger effect = lower value
[6] = S. cerevisiae deletion strains, locus YEL061C, strain CIN8, stronger effect = lower value
[7] = S. cerevisiae deletion strains, locus YGR078C, strain PAC10, stronger effect = lower value
[8] = S. cerevisiae deletion strains, locus YHR030C, strain SLT2, stronger effect = lower value
[9] = S. cerevisiae deletion strains, locus YHR087W, strain rtc3, stronger effect = lower value
[10] = S. cerevisiae deletion strains, locus YJL187C, strain SWE1, stronger effect = lower value
[11] = S. cerevisiae deletion strains, locus YJR043C, strain POL32, stronger effect = lower value
[12] = S. cerevisiae deletion strains, locus YJR075W, strain HOC1, stronger effect = lower value
[13] = S. cerevisiae deletion strains, locus YLR039C, strain RIC1, stronger effect = lower value
[14] = S. cerevisiae deletion strains, locus YLR058C, strain SHM2 (second series), stronger effect = lower value
[15] = S. cerevisiae deletion strains, locus YLR085C, strain ARP6, stronger effect = lower value
[16] = S. cerevisiae deletion strains, locus YLR262C, strain YPT6, stronger effect = lower value
[17] = S. cerevisiae deletion strains, locus YML094W, strain GIM5, stronger effect = lower value
[18] = S. cerevisiae deletion strains, locus YMR219W, strain ESC1, stronger effect = lower value
[19] = S. cerevisiae deletion strains, locus YMR263W, strain SAP30, stronger effect = lower value
[20] = S. cerevisiae deletion strains, locus YNL153C, strain GIM3, stronger effect = lower value
[21] = S. cerevisiae deletion strains, locus YNL298W, strain CLA4 (second series), stronger effect = lower value
[22] = S. cerevisiae deletion strains, locus YNL322C, strain KRE1, stronger effect = lower value
[23] = S. cerevisiae deletion strains, locus YNR030W, strain Alg12, stronger effect = lower value
[24] = S. cerevisiae deletion strains, locus YOL006C, strain TOP1, stronger effect = lower value
[25] = S. cerevisiae deletion strains, locus YPL055C, strain LGE1, stronger effect = lower value
[26] = S. cerevisiae deletion strains, locus YPL241C, strain CIN2, stronger effect = lower value
[27] = S. cerevisiae deletion strains, locus YPR135W, strain CTF4, stronger effect = lower value
[28] = S. cerevisiae strains, strain wild type, stronger effect = lower value

Measured: normalized growth

N#CCCN(CC1CCCO1)C(=S)Nc1cc(C(F)(F)F)cc(C(F)(F)F)c1 (stereo not given)
active: [23] 0.829 | [26] 0.797
inactive: [1] 1.01 | [2] 0.965 | [3] 0.994 | [4] 0.991 | S. cerevisiae deletion strains, locus YDL134C, strain PPH21, stronger effect = lower value 0.95 | [5] 0.953 | [6] 0.982 | [7] 0.985 | [8] 0.882 | [9] 0.979 | [10] 1 | [11] 0.938 | [12] 0.918 | S. cerevisiae deletion strains, locus YKL190W, strain CNB1, stronger effect = lower value 1.02 | [13] 0.86 | [14] 1.01 | [15] 0.85 | [16] 0.908 | [17] 0.888 | [18] 0.996 | [19] 0.978 | [20] 1 | [21] 0.985 | [22] 1 | [24] 0.903 | [25] 0.866 | [27] 0.827 | [28] 1.02

O=C(NCc1ccc(Cl)c(Cl)c1)c1cccnc1OCC(F)(F)F
inactive: S. cerevisiae deletion strains, locus YAR019C, strain CDC15, stronger effect = lower value 0.956 | S. cerevisiae deletion strains, locus YBL105C, strain PKC1, stronger effect = lower value 0.951 | S. cerevisiae deletion strains, locus YBR135W, strain CKS1, stronger effect = lower value 0.947 | S. cerevisiae deletion strains, locus YBR136W, strain MEC1, stronger effect = lower value 0.97 | S. cerevisiae deletion strains, locus YBR160W, strain CDC28, stronger effect = lower value 0.961 | S. cerevisiae deletion strains, locus YDL017W, strain CDC7, stronger effect = lower value 0.955 | S. cerevisiae deletion strains, locus YDL028C, strain MPS1, stronger effect = lower value 0.97 | [4] 0.958 | S. cerevisiae deletion strains, locus YDL108W, strain KIN28, stronger effect = lower value 0.947 | S. cerevisiae deletion strains, locus YDL132W, strain cdc53, stronger effect = lower value 0.952 | S. cerevisiae deletion strains, locus YDL214C, strain PRR2, stronger effect = lower value 0.971 | S. cerevisiae deletion strains, locus YDR052C, strain DBF4, stronger effect = lower value 0.971 | S. cerevisiae deletion strains, locus YDR054C, strain cdc34, stronger effect = lower value 0.958 | S. cerevisiae deletion strains, locus YDR226W, strain ADK1, stronger effect = lower value 0.967 | S. cerevisiae deletion strains, locus YDR477W, strain SNF1, stronger effect = lower value 0.974 | S. cerevisiae deletion strains, locus YER123W, strain YCK3, stronger effect = lower value 0.949 | S. cerevisiae deletion strains, locus YER133W, strain GLC7, stronger effect = lower value 0.961 | S. cerevisiae deletion strains, locus YFL009W, strain cdc4, stronger effect = lower value 0.966 | S. cerevisiae deletion strains, locus YFL029C, strain CAK1, stronger effect = lower value 0.955 | S. cerevisiae deletion strains, locus YFR003C, strain YPI1, stronger effect = lower value 0.949 | S. cerevisiae deletion strains, locus YFR019W, strain FAB1, stronger effect = lower value 0.97 | S. cerevisiae deletion strains, locus YFR028C, strain CDC14, stronger effect = lower value 0.947 | S. cerevisiae deletion strains, locus YGR040W, strain KSS1, stronger effect = lower value 0.965 | S. cerevisiae deletion strains, locus YGR052W, strain FMP48, stronger effect = lower value 1.02 | S. cerevisiae deletion strains, locus YGR092W, strain DBF2, stronger effect = lower value 0.932 | [8] 1.04 | S. cerevisiae deletion strains, locus YHR079C, strain IRE1, stronger effect = lower value 1.03 | S. cerevisiae deletion strains, locus YHR082C, strain KSP1, stronger effect = lower value 1.06 | S. cerevisiae deletion strains, locus YHR205W, strain SCH9, stronger effect = lower value 0.95 | S. cerevisiae deletion strains, locus YIL147C, strain SLN1, stronger effect = lower value 0.958 | S. cerevisiae deletion strains, locus YJL095W, strain BCK1, stronger effect = lower value 1.02 | S. cerevisiae deletion strains, locus YJL128C, strain PBS2, stronger effect = lower value 0.9 | S. cerevisiae deletion strains, locus YJL157C, strain FAR1, stronger effect = lower value 0.973 | S. cerevisiae deletion strains, locus YJR016C, strain ILV3, stronger effect = lower value 0.965 | S. cerevisiae deletion strains, locus YJR066W, strain TOR1 (second series), stronger effect = lower value 0.972 | S. cerevisiae deletion strains, locus YJR066W, strain TOR1, stronger effect = lower value 1.07 | S. cerevisiae deletion strains, locus YKL048C, strain ELM1, stronger effect = lower value 0.951 | S. cerevisiae deletion strains, locus YKL067W, strain YNK1, stronger effect = lower value 0.955 | S. cerevisiae deletion strains, locus YKL101W, strain HSL1, stronger effect = lower value 0.968 | S. cerevisiae deletion strains, locus YKL193C, strain SDS22, stronger effect = lower value 0.951 | S. cerevisiae deletion strains, locus YKL203C, strain TOR2, stronger effect = lower value 1.04 | S. cerevisiae deletion strains, locus YLR113W, strain HOG1, stronger effect = lower value 0.891 | S. cerevisiae deletion strains, locus YLR133W, strain CKI1, stronger effect = lower value 0.965 | S. cerevisiae deletion strains, locus YLR403W, strain SFP1, stronger effect = lower value 0.978 | S. cerevisiae deletion strains, locus YML070W, strain DAK1, stronger effect = lower value 0.944 | S. cerevisiae deletion strains, locus YMR001C, strain CDC5, stronger effect = lower value 0.937 | S. cerevisiae deletion strains, locus YMR205C, strain PFK2 (second series), stronger effect = lower value 0.958 | S. cerevisiae deletion strains, locus YMR277W, strain FCP1, stronger effect = lower value 0.947 | S. cerevisiae deletion strains, locus YNL006W, strain LST8, stronger effect = lower value 0.968 | S. cerevisiae deletion strains, locus YNL020C, strain ARK1, stronger effect = lower value 0.968 | S. cerevisiae deletion strains, locus YNL161W, strain CBK1, stronger effect = lower value 0.971 | S. cerevisiae deletion strains, locus YNL183C, strain NPR1, stronger effect = lower value 0.99 | S. cerevisiae deletion strains, locus YNL207W, strain RIO2, stronger effect = lower value 0.968 | S. cerevisiae deletion strains, locus YNL222W, strain SSU72, stronger effect = lower value 0.953 | S. cerevisiae deletion strains, locus YNL307C, strain MCK1 (second series), stronger effect = lower value 0.957 | S. cerevisiae deletion strains, locus YOL078W, strain AVO1, stronger effect = lower value 0.963 | S. cerevisiae deletion strains, locus YOL136C, strain PFK27, stronger effect = lower value 0.968 | S. cerevisiae deletion strains, locus YOR061W, strain CKA2, stronger effect = lower value 0.945 | S. cerevisiae deletion strains, locus YOR119C, strain RIO1, stronger effect = lower value 1.01 | S. cerevisiae deletion strains, locus YOR231W, strain MKK1, stronger effect = lower value 1.03 | S. cerevisiae deletion strains, locus YOR329C, strain SCD5, stronger effect = lower value 0.969 | S. cerevisiae deletion strains, locus YPL031C, strain PHO85, stronger effect = lower value 0.97 | S. cerevisiae deletion strains, locus YPL153C, strain RAD53, stronger effect = lower value 0.968 | S. cerevisiae deletion strains, locus YPL204W, strain HRR25, stronger effect = lower value 0.971 | S. cerevisiae deletion strains, locus YPL209C, strain IPL1, stronger effect = lower value 0.968 | S. cerevisiae deletion strains, locus YPL256C, strain CLN2, stronger effect = lower value 0.995 | S. cerevisiae deletion strains, locus YPR025C, strain CCL1, stronger effect = lower value 0.964 | S. cerevisiae deletion strains, locus YPR106W, strain ISR1, stronger effect = lower value 0.961 | S. cerevisiae deletion strains, locus YPR111W, strain DBF20, stronger effect = lower value 0.958 | S. cerevisiae deletion strains, strain NNK1, stronger effect = lower value 0.959 | S. cerevisiae deletion strains, strain TSCII, stronger effect = lower value 0.958

CN(C)C=Nc1ncccc1OCc1ccc(Cl)c(Cl)c1
active: [8] 0.47 | [15] 0.722 | [21] 0.788 | [24] 0.563 | [28] 0.878
inactive: [1] 0.973 | [2] 0.989 | [3] 0.945 | [4] 0.951 | [5] 0.851 | [6] 0.951 | [7] 0.964 | S. cerevisiae deletion strains, locus YGR229C, strain SMI1, stronger effect = lower value 0.967 | [9] 1.04 | [10] 0.959 | [11] 0.951 | [12] 1 | [13] 1.05 | [14] 1 | [16] 1.05 | [17] 0.923 | [18] 0.987 | [19] 0.963 | [20] 0.94 | [22] 0.978 | [23] 0.926 | [25] 0.995 | [26] 0.888 | [27] 0.756
